D1 PAM – enhances dopamine response at the human D1 receptor. P21728. AID 504651. 0.036% of 360,000 active. HEK293 TREx D1 cells, calcium flux, dopamine EC20 potentiation. potentiation, % at 10 µM; in the data active = potentiation above about 30%; note: 0% is about no effect
TRHR PAM – allosterically enhances the human TRH receptor; P34981; TRHR cells, fluo-8 calcium fluorescence, EC20 TRH enhancement; enhancement, % at 2 µM; 0.66% of 360,000 active; in the data active = enhancement above about 30%; note: 0% is about no effect
Target sequence (P34981 whole entry, looked up): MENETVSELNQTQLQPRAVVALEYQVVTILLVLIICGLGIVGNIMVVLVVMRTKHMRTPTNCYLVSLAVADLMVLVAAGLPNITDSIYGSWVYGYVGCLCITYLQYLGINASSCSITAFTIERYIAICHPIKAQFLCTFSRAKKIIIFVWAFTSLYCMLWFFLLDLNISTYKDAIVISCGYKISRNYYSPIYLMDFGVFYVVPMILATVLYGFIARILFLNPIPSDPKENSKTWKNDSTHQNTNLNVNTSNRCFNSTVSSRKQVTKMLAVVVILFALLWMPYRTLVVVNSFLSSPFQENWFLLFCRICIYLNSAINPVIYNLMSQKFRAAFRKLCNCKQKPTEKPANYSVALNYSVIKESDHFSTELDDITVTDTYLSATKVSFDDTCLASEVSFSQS
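TRHR-expressing cells loaded with fluo-8 calcium dye were read kinetically (ex 480/em 530) during compound addition, then stimulated with an EC20 of TRH (10 nM final). Enhancement of the Gq-mediated intracellular calcium response was scored.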
TRHR agonist – TRH receptor (human) agonism; TRHR cells, calcium flux fluo-8, FDSS agonist mode; activation, % at 2 µM; 0.18% of 360,000 active; note: 0% is about no effect
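Fluo-8-loaded TRHR cells; 10 s baseline, compound added, kinetic Ca2+ fluorescence read 1/s, agonist mode.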
D1 agonist – activates the human D1 dopamine receptor | 1% of 360,000 active | HEK293 T-REx D1 cells, calcium flux, agonist mode | activation, % at 2 µM | P21728; note: 0% is about no effect
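Tetracycline-induced HEK293 TREx D1 cells, force-coupled to calcium signalling, were dye-loaded with a no-wash calcium kit. Compound was pin-added after a 10 s baseline. Fluorescence was read kinetically at 1 cycle/s for 180 s, with calcium rises flagged as agonism.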
D1 antag – human D1 dopamine receptor antagonism | activity change, negative = inhibition, % at 10 µM | HEK293 TREx D1 cells, calcium flux, dopamine EC80; hits give low values | AID 504652 | P21728 | 3.2% of 360,000 active; in the data active = activity change below about -30%; note: % is set by controls: 0 for no effect and ±100 for the full control effect
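Allosteric or orthosteric antagonism assessed as attenuation of the calcium response to EC80 dopamine, added 180 s after compound, in induced HEK293 Trex D1 cells loaded with no-wash calcium dye.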
Numbers without * were called inactive; . = not tested or not shown. Only some compounds are listed: those with a hit (about 4.7% of all), similar ones and a draw of the others. Cut-off read from the data, not from the text of the source, unless noted: active = activation above about 30%; inactive = the rest.

SMILES	D1 PAM	TRHR PAM	TRHR agonist	D1 agonist	D1 antag
O=C(Nc1ccc(OCc2ccccc2)cc1)c1ccccc1	-3	8	2	2	-9
CCC(=O)Nc1cccc(NC(=O)c2ccc(C)cc2Cl)c1	-4	3	-1	0	-46*
O=C(OCCN1C(=O)c2cccc3c(N4CCOCC4)ccc(c23)C1=O)c1cc(Cl)cc(Cl)c1	0	10	0	12	-9
N#Cc1cc(C(=O)c2cc(F)ccc2O)cn(Cc2ccccc2)c1=O	-13	-4	5	21	-33*
CC(C)(C)C1CCc2c(sc(NC(=O)Cn3nnc(-c4ccccc4Cl)n3)c2C#N)C1 (stereo not given)	-2	-2	-4	1	-1
CCOC(=O)c1nn(-c2ccc(C)cc2)c(=O)cc1OCC(=O)Nc1cccc(OC)c1	-6	-5	0	4	-58*
CCO[C@H]1OC(C(=O)NCc2ccccc2)=C[C@@H](C2CC2)[C@@H]1CCCO	-4	2	-1	-4	-44*
Cc1ccc(NC(=O)c2cnn(-c3ccccc3)c2C)c(C)c1	-7	10	-1	7	-58*
COc1ccc(Nc2nc(-c3c[nH]c4ccccc34)cs2)cc1	-1	7	1	3	-39*
O=C(NCc1ccc(Cl)cc1)c1cc(S(=O)(=O)N2CCCCC2)c[nH]1	-4	8	0	2	-13
CC(C)(C)OC(=O)N1CCC(c2c(C(=O)NCCN3CCC(Cc4ccccc4)CC3)cnn2-c2cccc(Cl)c2)CC1	4	11	3	21	4
Cc1cccc(N=C2NC(=O)C(CO)(CO)S2)c1	-5	0	-1	5	-19
COc1ccc(C(=O)NCCn2cc(SCc3c(F)cccc3Cl)c3ccccc32)cc1	-4	3	2	0	2
O=C(CCCN1C(=O)c2ccccc2C1=O)N1CCOCC1	6	33*	0	0	0
Cc1cccc(C)c1NC1=C(Cl)C(=O)OC1OC(=O)c1ccccc1 (stereo not given)	-1	-8	-1	-1	-48*
O=C(NCC1CCCO1)c1c[nH]c2ccc(S(=O)(=O)Nc3cccc(C(F)(F)F)c3)cc2c1=O (stereo not given)	2	-6	0	0	12
O=C(NC(=S)Nc1nc(-c2ccccc2)cs1)c1cncc(Br)c1	6	0	5	37*	1
CN(C)CCCNC(=O)c1cc(C(=O)Cc2ccccc2)c[nH]1	-5	34*	1	1	13
COC(=O)c1cc(Nc2cc(C)c3c(O)cccc3n2)cc(C(=O)OC)c1	-6	12	0	8	-26
Cc1cc(Nc2cc(Cl)ccc2C)n2nc(-c3ccccc3)nc2n1	-1	1	-2	3	20
O=c1cc(O)sc2ccccc12	-8	1	5	40*	-22
Cc1[nH]c(C)c(S(=O)(=O)N2CCCCC2C)c1C(=O)N1CCCC1 (stereo not given)	1	4	1	3	-8
Cc1cccc(NC(=O)C(Cc2ccccc2)NS(=O)(=O)c2ccc3c(c2)c(=O)n(C)c(=O)n3C)c1 (stereo not given)	-5	-7	-1	6	-7
Cn1nnnc1SCCCNCc1ccccc1OCc1ccccc1Cl	3	4	1	119*	-46*
COc1ccc2cc1Oc1ccc(cc1)C[C@H]1c3c(cc4c(c3Oc3cc5c(cc3OC)CCN(C)[C@@H]5C2)OCO4)CCN1C	-4	4	1	3	-37*
SMILES	D1 PAM	TRHR PAM	TRHR agonist	D1 agonist	D1 antag
COc1ccc(Oc2c(-c3ccc(O)cc3O)n[nH]c2C)cc1	-5	2	-1	3	0
O=C(CN1C(=O)c2ccccc2S1(=O)=O)NC1CC2CCC1C2 (stereo not given)	.	4	0	0	-73*
O=c1oc(-c2ccco2)nc2ccccc12	-6	-5	2	2	-39*
Cc1cc(C)c2c(=O)n(CC(=O)Nc3ccc(Cl)cc3)sc2n1	-10	6	2	23	-39*
O=C(Nc1cccc2ncccc12)c1ccc(F)cc1	-10	-6	1	4	1
NS(=O)(=O)c1ccc(CCNC(=O)c2ccc(CS(=O)(=O)c3ccc(Br)cc3)o2)cc1	3	-2	0	6	6
Cc1cccc(Oc2nc3c(c(=O)n(C)c(=O)n3C)n2C)c1C	-5	-4	0	2	-1
Cc1c(NC(=O)/C(C#N)=C/c2ccc(-c3cccc(Cl)c3)o2)c(=O)n(-c2ccccc2)n1C	-10	8	0	0	-38*
COc1ccc(N2C(=O)CS(=O)(=O)C23C(=O)N(Cc2c(F)cccc2Cl)c2ccccc23)cc1 (stereo not given)	-2	-11	0	5	-11
CCN(CC)S(=O)(=O)c1ccc(C(=O)OCC(=O)NC2CCCC2)cc1	-8	-4	0	9	-21
Cc1cccc(C)c1NC(=O)CN(C)CC(=O)Nc1cc(Cl)ccc1C#N	7	34*	0	6	-4
COc1cc2ccccc2cc1C(=O)Nc1cccc(-c2nc3cc(C)c(C)cc3o2)c1	0	3	0	1	4
Cc1ccc(-n2ncc3c(NCCc4ccccc4)ncnc32)cc1Cl	-3	7	0	7	-36*
Cc1ccc2c(c1)N(C(=O)CCC(=O)NC1CCCCCC1)CC(C)O2 (stereo not given)	0	-8	-1	1	-8
CCN(CC)S(=O)(=O)c1ccc(N=Nc2c(N)[nH]c(=O)[nH]c2=O)cc1	2	-5	-1	2	-41*
OCc1ccccc1OCCCN1CCC(Cc2ccccc2)CC1	-5	1	0	5	-39*
Cc1cc(Nc2cccc(Cl)c2)c2ccccc2n1	-10	-2	-1	17	-65*
CCCN1C(=O)c2cccc3c(N4CCCCC4)ccc(c23)C1=O	-3	8	22	63*	8
Cc1ccc(S(=O)(=O)CC(=O)Nc2ccc3nc(C)sc3c2)cc1	-3	17	-1	3	-12
CC(C)c1ccc(S(=O)(=O)N2CCN(CC(=O)Nc3ccc4c(c3)OCO4)CC2)cc1	-6	-3	2	6	-30*
Cc1ccc(NC(=O)CSc2n[nH]c(N)n2)cc1S(=O)(=O)N1CCOCC1	0	8	1	0	-64*
CCN(c1ccccc1)S(=O)(=O)c1cccc(C(=O)NCC(c2cccs2)N(C)C)c1 (stereo not given)	1	3	0	4	5
C#CCOc1ccc(-c2nnc(Nc3ccc(NC(C)=O)cc3)c3ccccc23)cc1	-1	-9	-1	-1	5
CCNc1nc(Oc2ccc(=O)[nH]n2)nc(SC)n1	5	32*	0	2	2
